Test results from PubChem BioAssay (NCATS).
Results filed as inconclusive are left out. Where a call stands in place of a potency, no number is given. Calls of active or inactive are those of the source. Calls follow the shape of the dose curve; as a rule, active = well fitted curve in the direction sought with a large enough effect; inconclusive = small, poorly fitted or top-dose-only effect, or another doubt; inactive = no such curve, though single readings can be large or run the other way.

Molecular target: Metallo-beta-lactamase type 2 (Klebsiella pneumoniae) (UniProt C7C422)
Sequence (C7C422 whole entry, looked up): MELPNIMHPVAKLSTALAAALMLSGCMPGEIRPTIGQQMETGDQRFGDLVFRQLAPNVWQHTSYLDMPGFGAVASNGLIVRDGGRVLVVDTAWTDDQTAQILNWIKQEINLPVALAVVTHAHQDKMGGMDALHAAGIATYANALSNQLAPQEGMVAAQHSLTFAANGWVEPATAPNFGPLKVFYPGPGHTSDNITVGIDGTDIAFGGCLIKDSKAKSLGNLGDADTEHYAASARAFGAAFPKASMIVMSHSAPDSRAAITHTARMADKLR
Assay: qHTS to identify inhibitors of the New Delhi Metallo-beta-lactamase (NDM): assay validation screen against the NCATS LOPAC Collection (AID 1794843);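 also: nitrocefin turnover by NDM-1 measured as 485 nm absorbance at plateau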
Settings: NDM-1 enzyme, nitrocefin hydrolysis, absorbance 485 nm; series mostly up to 38.4 µM
Excerpt: Assay Submitter (PI): James Inglese Ph.D., Patricia Dranchak Ph.D., Mahesh Aitha Ph.D.
Assay Development and Screening Technology Laboratory (ADST)
National Center for Advancing Translational Sciences (NCATS), Rockville, MD
National Institute of Health (NIH), Bethesda, Maryland
The metallo-beta-lactamases (MBL) are a main antibiotic resistance mechanism evolved by bacteria. There is an urgent clinical need for MBL inhibitors to mitigate this growing threat. To support a machine-based learning study, qHTS has been used to experimentally test inhibitors identified by prediction tools.
PROTOCOL TABLE (as described by Inglese et al., 2007)
SEQUENCE No. (e.g., 1, 2, 3, etc.); […] (e.g., enzyme, Incubation, Reagent, etc.); VALUE; DESCRIPTION
1; NDM-1; 4 uL of 3 nM enzyme in 50 mM HEPES (pH 7.0), 1 uM Zn2SO4, 0.01% Tween20; Use BioRaptr to dispense into Aurora black, clear bottom low base 1536-well plates
2; Compounds; 23 nL; Use Pin Tool (Wako) to transfer DMSO control and library compounds in DMSO
4; Reagent; 2 uL of 50 uM nitrocefin
6; Detector; Absorbance at 485 nm (bandwidth = 5 nm, 25 flashes/well) on Tecan Infinity
NOTES (numbers refer to sequence above)
1; Column 1 of each plate received assay buffer without enzyme and columns 2-48 received enzyme for a final assay concentration of 2 nM.
2; Control plate contained DMSO in columns 1, 2, 3, and 4.
3; Compound interaction with enzyme.
5; Substrate interaction with enzyme, plateau phase of kinetics.
6; Default reader settings were applied for absorbance read at 485 nm, bandwidth = 5 nm, 25 flashes/well.
Inglese J, Shamu CE, Guy RK. 2007. Reporting data from high-throughput screening of small-molecule libraries. Nat Chem Biol. doi:10.1038/nchembio0807-438
Yasgar A, Shinn P, Jadhav A, Auld D, Michael S, Zheng W, Austin CP, Inglese J, Simeonov A. 2008. Compound Management for Quantitative High-Throughput Screening. J Lab Autom 13:79 - 89. doi:10.1016/j.jala.2007.12.004

Row | SMILES | Potency
1 | Nc1nc(N)c2nc(-c3ccccc3)c(N)nc2n1 | inactive
2 | CCN(CC)CCCN(c1ccccc1)C1Cc2ccccc2C1 | inactive
3 | CC(C)(C)c1ccc(C(=O)CCCN2CCC(OC(c3ccccc3)c3ccccc3)CC2)cc1 | inactive
4 | CC(C)NCC(O)c1cc(O)cc(O)c1 (stereo not given) | inactive
5 | CCn1ccnc1CC1COc2ccccc2O1 (stereo not given) | inactive
6 | COC(=O)C1=C(C)NC(C)=C(C(=O)OCCN(C)Cc2ccccc2)C1c1cccc([N+](=O)[O-])c1 (stereo not given) | inactive
7 | CN(C)CC/C=C1\c2ccccc2COc2ccccc21 | inactive
8 | CCCN1C[C@H](CSC)C[C@@H]2c3cccc4[nH]cc(c34)C[C@H]21 | inactive
9 | O=C1NCN(c2ccccc2)C12CCN(CCCC(c1ccc(F)cc1)c1ccc(F)cc1)CC2 | inactive
10 | C[n+]1cc2c3c(ccc2c2ccc4cc5c(cc4c21)OCO5)OCO3 | inactive
11 | NC(=O)c1ncn([C@@H]2O[C@H](CO)[C@@H](O)[C@H]2O)c1O | inactive
12 | Nc1ncn([C@@H]2O[C@H](CO)[C@@H](O)[C@H]2O)c(=O)n1 | inactive
13 | C[C@@H](O)[C@H]1C(=O)N2C(C(=O)O)=C(SCCN=CN)C[C@H]12 | inactive
14 | CCN1CCc2nc(N)oc2CC1 | inactive
15 | CC(=O)OCC1=C(C(=O)O)N2C(=O)[C@@H](NC(=O)Cc3cccs3)[C@H]2SC1 | inactive
16 | CN=C(NC#N)NCCSCc1nc[nH]c1C | inactive
17 | Cc1ccc(=O)n(-c2ccccc2)c1 | inactive
18 | CCOC(=O)C1=C(C)NC(C)=C(C(=O)OC)C1c1cccc(Cl)c1Cl (stereo not given) | inactive
19 | CCNC(=O)N1CCN(CCCC(c2ccc(F)cc2)c2ccc(F)cc2)CC1 | inactive
20 | CN1C[C@H](C(=O)N[C@]2(C)O[C@@]3(O)[C@@H]4CCCN4C(=O)[C@H](Cc4ccccc4)N3C2=O)C[C@@H]2c3cccc4[nH]cc(c34)C[C@H]21 | inactive

Row | SMILES | Potency
21 | Cc1nc2sccn2c(=O)c1CCN1CCC(=C(c2ccc(F)cc2)c2ccc(F)cc2)CC1 | inactive
22 | CN(C)C(=O)Oc1cccc([N+](C)(C)C)c1 | inactive
23 | c1cc(CN2CCCCC2)cc(OCCCNc2nc3ccccc3s2)c1 | inactive
24 | NC(N)=NC(=O)Cc1c(Cl)cccc1Cl | inactive
25 | C[N+](C)(C)CCCCCCCCCC[N+](C)(C)C | inactive
26 | CC[N+](C)(C)c1cccc(O)c1 | inactive
27 | CCOC(=O)c1cnc2c(cnn2CC)c1NN=C(C)C | inactive
28 | COCCCC/C(=N\OCCN)c1ccc(C(F)(F)F)cc1 | inactive
29 | Cc1nc2ccccn2c(=O)c1CCN1CCC(C(=O)c2ccc(F)cc2)CC1 | inactive
30 | O=C(CCCN1CCC(O)(c2cccc(C(F)(F)F)c2)CC1)c1ccc(F)cc1 | inactive
31 | NC(=O)c1cn(Cc2c(F)cccc2F)nn1 | inactive
32 | CCn1nc(C(=O)O)c(=O)c2cc3c(cc21)OCO3 | inactive
33 | CC(C(=O)O)c1ccc(CC2CCCC2=O)cc1 (stereo not given) | inactive
34 | COCC(=O)O[C@]1(CCN(C)CCCc2nc3ccccc3[nH]2)CCc2cc(F)ccc2[C@@H]1C(C)C | inactive
35 | COCCc1ccc(OCC(O)CNC(C)C)cc1 (stereo not given) | inactive
36 | CCCCNc1c(C(=O)OCC)c(C)nc2c1cnn2CC | inactive
37 | COc1cc2c(cc1OC)-c1cc(=Nc3c(C)cc(C)cc3C)n(C)c(=O)n1CC2 | inactive
38 | CC(C)COCC(CN(Cc1ccccc1)c1ccccc1)N1CCCC1 (stereo not given) | inactive
39 | CN1C(=O)CC[C@H]1c1cccnc1 | inactive
40 | CC1=NS(=O)(=O)c2cc(Cl)ccc2N1 | inactive
